Assay results taken from ChEMBL document CHEMBL4888484, “Replenishing the malaria drug discovery pipeline: Screening and hit evaluation of the MMV Hit Generation Library 1 (HGL1) against asexual blood stage Plasmodium falciparum ,using a nano luciferase reporter read-out” (2022).
Among all 4,800 compounds or so, about 420 (8.8%) showed an effect of 50% or more. Only a selection was taken, and strong results are over-represented in it overall.

Tested on: Plasmodium falciparum
Assay: Confirmatory screen in NF54 nanoGlo assay, in single point, at 2uM, 72h
Assay type: functional, Erythrocyte
Conditions: timepoint 72 hour

Row | Compound | % Inhibition [%]
1 | CC(C)c1ccc(-c2n[nH]nc2C(=O)c2ccccc2N)cc1 | -1
2 | CN1CCN(C(=O)[C@@H]2Cc3ccccc32)CC1 | 2
3 | COc1cc(NC(=O)c2cccc3c(Br)cccc23)ccc1NC(=O)c1ccccc1Cl | 0
4 | COc1cc(CNC2CCCCC2)cc(Br)c1OCc1ccccc1Cl | 5
5 | CC[C@H](C)N1CCN(Cc2cccc(Oc3ccccc3)c2)CC1 | -6
6 | COc1ccc(-c2nn(-c3ccccc3)c(O)c2C(c2ccc(C(=O)O)cc2)c2c(-c3ccc(OC)cc3)nn(-c3ccccc3)c2O)cc1 | 2
7 | Fc1cccc(-n2nc(-c3ccccc3F)cc2-c2ccccc2F)c1 | -6
8 | O=C(O)c1nccc(C(F)(F)F)c1Cl | -19
9 | CCOc1ccc(-c2cc(NC(=O)c3cc(-c4cccnc4)nc4ccccc34)on2)cc1OCC | 94
10 | CS(=O)(=O)N1CC[C@H](CC(=O)N2CCN(c3ccc(F)cc3)CC2)C1 | -14
11 | Cc1ccc(C(=O)N2CCC(N3C(=O)[C@H]4CCCN4C3=O)CC2)cc1 | -9
12 | CCC1Cn2c(C(=O)NC(C)Cc3ccco3)cc3cccc(c32)O1 (configuration not stated) | -8
13 | CN1CCN(C(=O)[C@H](C(=O)c2ccccc2)n2cc(Cl)ccc2=O)CC1 | -9
14 | O=C(Nc1ncc(CCO)s1)[C@@H]1CCCN1C(=O)Cc1cccs1 | 0
15 | CCOc1cccc(CNC(=O)c2nn[nH]c2Nc2ccc(C)c(C)c2)c1 | 1
16 | Cc1nc([C@@H]2CCCN2c2nc(C3CCCC3)ns2)no1 | -6
17 | O=c1cc(COc2ccc(F)c(F)c2)nc2sccn12 | 3
18 | COc1ccccc1N1CCN(Cc2nc3ccccc3c(=O)n2-c2ccc(F)cc2)CC1 | 6
19 | COc1ccccc1CN1COc2cc3c(cc2C1)OCO3 | 22
20 | Cc1noc(C)c1CC(=O)Nc1cccc(-c2nnco2)c1 | 3
21 | O=C(Cc1ccc(N(Cc2cccc(F)c2)C(=O)C2CCCC2)cc1)NCCN1CCCC1 | 21
22 | COc1ccc(Cl)cc1CNC[C@H](C)O | -6
23 | COCc1cc(C(=O)N[C@H](c2ccccc2)C2CCOCC2)no1 | 0
24 | COc1ccc(CNCCC2C(C)CN(C)C(C)C2Cc2ccccc2)cc1 (configuration not stated) | 59
25 | CC(C)(C)n1nc2nc(NCCN3CCCCC3)nc(-c3ccc(F)c(Cl)c3)c2c1N | 62
26 | O=C(c1[nH]nc(C2CC2)c1Br)N1CCC12CCC2 | -8

Row | Compound | % Inhibition [%]
27 | Cc1cccc2c(-c3cc(N)nc(N)n3)c[nH]c12 | 85
28 | O=S(=O)(c1ccc(Cl)cc1)N1CCN(C2CCCC2)CC1 | 2
29 | Cc1cc(C)cc(-c2cc3nc(C)cc(N4CCC(C(=O)Nc5ccc(C)c(Cl)c5)CC4)n3n2)c1 | 0
30 | COC(=O)C1(CNC(=O)C2CCC2)CCCCC1 | 1
31 | c1ccc(-c2c[nH]c([C@H]3CCCN(c4ncnc5[nH]ncc45)C3)n2)cc1 | -4
32 | O=c1[nH]c2nccnc2c(=O)n1Cc1ccc(F)cc1 | -11
33 | COc1ccc([C@@]2(C)NC(=O)N(CC(=O)N3CC(=O)Nc4ccccc43)C2=O)cc1OC | 2
34 | Cc1c(NC(=O)CCc2ccsc2)nnn1Cc1ccccc1F | -10
35 | Cc1cnc(CNC(=O)Nc2nnc3ccccn23)s1 | -13
36 | COc1cc(-c2nc3ccccc3s2)ccc1OCc1cccc2ccccc12 | -7
37 | CCC(CC)C(=O)Nc1cc(C2CC2)nn1-c1nc(-c2ccccc2)cc(=O)[nH]1 | 50
38 | Cc1nc2cccnc2n1-c1cc(C(=O)NCc2ccccc2Cl)ccc1Cl | -2
39 | N[C@@H](CO)c1cccc(Br)c1 | 7
40 | CC1(C)C2CCC13CS(=O)(=O)N=C3C2 (configuration not stated) | 3
41 | CCCN(CCC)C(=O)CCC(=O)N[C@]1(C(F)(F)F)CCc2ccccc21 | 15
42 | O=C(Nc1nc(Cc2ccccc2)cs1)C1CCOCC1 | 2
43 | COc1cc(C)c2[nH]c3c(c(=O)c2c1)CN(CC(=O)Nc1ccc2c(c1)OCCO2)CC3 | 16
44 | CNC(=O)CCS(=O)(=O)CCCC(=O)Nc1c(C)cc(C)cc1C | -14
45 | CCOc1nc(C)nc2cc(-c3ccccc3)n(Cc3ccccc3)c12 | 0
46 | O=c1cc2n(c(=O)[nH]1)CC(c1ccccc1)=NN2 | 4
47 | CCC(C(=O)Nc1ccc2c(c1)CN(CCc1ccc(OC)c(OC)c1)C(=O)C(C)O2)c1ccccc1 (configuration not stated) | 94
48 | CCN(CC)[C@H](CNC(=O)C1=NN(C)C(=O)CC1)Cc1ccccc1 | 2
49 | O=C(Cc1ccc(N(Cc2cccc(F)c2)C(=O)c2cccc(F)c2)cc1)NCCN1CCCCC1 | 38
50 | CCOC(=O)N1CCN(C(=O)C2c3ccccc3C(=O)N(C3CCCCC3)C2c2ccc(OC)cc2)CC1 (configuration not stated) | -4
51 | COc1cccc(-c2cc(C(=O)N3CCCN(C(=O)c4cc(-c5cccc(OC)c5)nc5ccccc45)CC3)c3ccccc3n2)c1 | -1
52 | OC(CC(Nc1ccc(Cl)cc1)c1ccccc1)c1ccccc1 (configuration not stated) | -8
